# Test results from the supplement of paper PMC10720658.
# ± gives the standard deviation of the averaged measurements.
# System: AEK1 (Tb927.3.2440)
# Assay: percent reduction in TR-FRET probe signal relative to DMSO control; higher = stronger displacement of ATP-site probe (binding)
# Details: 1 µM; incubation time 1 h
row,Structure (SMILES),percent reduction in TR-FRET probe signal [%]
1,COc1ccc2c(Oc3ccc(NC(=O)c4c(C)n(CC(C)(C)O)n(-c5ccccc5)c4=O)nc3)ccnc2c1,0.253 ± 6.4
2,FC(F)(F)c1ccc(/C=C/c2nc(COc3ccc(CCCCn4ccnn4)cc3)co2)cc1 [Mubritinib (TAK 165)],0.627 ± 0.93
3,COc1cc2ncnc(Oc3cccc(NC(=O)Nc4cc(C(C)(C)C(F)(F)F)on4)c3)c2cc1OC,1.1 ± 13
4,CC(C)(C)n1nc(-c2ccc(Cl)cc2)c2c(N)ncnc21,-1.96 ± 9.6
5,Nc1nc(NCCNc2ncc(-n3ccnc3)c(-c3ccc(Cl)cc3Cl)n2)ccc1[N+](=O)[O-],4.72 ± 12
6,O=C(/C=C/c1ccc(O)c(O)c1)c1ccc(O)cc1O [Butein],4.05 ± 5.4
7,Cc1ccc(-n2nc(C(C)(C)C)cc2NC(=O)Nc2ccc(OCCN3CCOCC3)c3ccccc23)cc1 [BIRB 796 (Doramapimod)],1.12 ± 5.4
8,CCN(C)S(=O)(=O)Nc1ccc(F)c(C(=O)c2c[nH]c3ncc(-c4cnc(C5CC5)nc4)cc23)c1F,-1.7 ± 4
9,CCC[C@H](NC(=O)/C(C#N)=C/c1cccc(Br)n1)c1ccccc1 [Degrasyn (WP1130)],2.37 ± 17
10,CCc1nc(-c2cccc(C)c2)c(-c2ccnc(NC(=O)c3ccccc3)c2)s1,-2.96 ± 11
11,CC(=O)Nc1cccc(-n2c(=O)n(C3CC3)c(=O)c3c(Nc4ccc(I)cc4F)n(C)c(=O)c(C)c32)c1,4.31 ± 12
12,O=C1Nc2ccccc2/C1=C1\Nc2ccccc2C1=O [Indirubin],-2.5 ± 6.6
13,NC1(Cc2ccc(Cl)cc2)CCN(c2ncnc3[nH]ccc23)CC1,2.05 ± 3.4
14,Cn1cnc(-c2cc3nccc(Oc4ccc(NC(=S)NC(=O)Cc5ccccc5)cc4F)c3s2)c1,10.3 ± 8.6
15,C[C@@H]1CN(CC(=O)Nc2ccc3c(c2)Cc2cccc(-c4cc(=O)cc(N5CCOCC5)o4)c2S3)C[C@H](C)O1,-2.9 ± 6.6
16,"CC[C@H](Nc1ncnc2[nH]cnc12)c1nc2cccc(F)c2c(=O)n1-c1ccccc1 [CAL-101 (Idelalisib, GS-1101)]",0.66 ± 12
17,O=C(O)CCC(=O)Nc1ccc(Br)cn1 [Bikinin],-3.76 ± 0.8
18,COc1cccc(-c2cc(=O)c3ccccc3o2)c1N,-1.76 ± 8
19,C[C@@H]1COCCN1c1cc(C2(S(C)(=O)=O)CC2)nc(-c2cccc3[nH]ccc23)n1,0.253 ± 7.1

row,Structure (SMILES),percent reduction in TR-FRET probe signal [%]
1,Cc1ccc(NC(=O)c2ccc(CN3CCN(C)CC3)cc2)cc1Nc1nc(-c2cccnc2)cs1 [Masitinib (AB1010)],-4.2 ± 7
2,COc1ncc(-c2ccc3nccc(-c4ccnnc4)c3c2)cc1NS(=O)(=O)c1ccc(F)cc1F,3.02 ± 16
3,O=C(Nc1cccc(Nc2ncc(Br)c(NCCc3cnc[nH]3)n2)c1)N1CCCC1,52.9 ± 12
4,c1cncc(CN2CCC(n3ncc4c(N5CCOCC5)nc(-c5ccc6[nH]ccc6c5)nc43)CC2)c1,6.62 ± 13
5,COCC(=O)NC/C=C/c1ccc2ncnc(Nc3ccc(Oc4ccc(C)nc4)c(C)c3)c2c1,3.65 ± 5.5
6,COc1ccc(S(=O)(=O)N(C(C)=O)c2ccccc2/C=C/c2cc[n+]([O-])cc2)cc1,-0.117 ± 12
7,CC(C)CCN1c2nc(Nc3cc(F)c(O)c(F)c3)ncc2N(C)C(=O)C1C (configuration not stated),-13.7 ± 9.2
8,COc1ccc(COc2cc3oc(=O)c4cc(C(C)O)ccc4c3cc2OC)cc1 (configuration not stated) [Palomid 529 (P529)],-5.44 ± 9.3
9,Cl.Cl.Fc1cc(-c2cccc3ncc(-c4cnn(C5CCNCC5)c4)nc23)cc(F)c1CN1CCOCC1,10.7 ± 13
10,CS(=O)(=O)c1ccc(-c2cnc(N)c(C(=O)Nc3ccccc3)n2)cc1,5.23 ± 4.7
11,CO[C@H]1C[C@@H]2CC[C@@H](C)[C@@](O)(O2)C(=O)C(=O)N2CCCC[C@H]2C(=O)O[C@H]([C@@H](C)C[C@@H]2CC[C@@H](OCCO)[C@H](OC)C2)CC(=O)[C@H](C)/C=C(\C)[C@@H](O)[C@@H](OC)C(=O)[C@H](C)C[C@H](C)/C=C/C=C/C=C/1C [Everolimus (RAD001)],-14.9 ± 8.4
12,COc1ccc(S(=O)(=O)N(CCO)c2ccccc2CN(C)C/C=C/c2ccc(Cl)cc2)cc1.O=P(O)(O)O [KN-93 Phosphate],-9.18 ± 9.6
13,CN1CCN(c2nc(C3=C(c4c[nH]c5ccccc45)C(=O)NC3=O)c3ccccc3n2)CC1 [Sotrastaurin],-7.1 ± 1.4
14,CC(=O)c1c(C)c2cnc(Nc3ccc(N4CCNCC4)cn3)nc2n(C2CCCC2)c1=O.Cl,-16.8 ± 5.1
15,Oc1ccc2ccccc2c1SSc1c(O)ccc2ccccc12,-9.34 ± 9
16,CN(C[C@@H]1COCCO1)S(=O)(=O)Nc1ccc2ccc3ncc(-c4cnn(C)c4)cc3c(=O)c2c1,7.88 ± 10
17,COc1ccc(CNC(=O)Nc2ncc([N+](=O)[O-])s2)cc1,-3.27 ± 4.3
18,O=C1NC(=O)/C(=C\c2ccc(-c3ccc(F)cc3)o2)S1,-0.187 ± 4.6
